# Experimental data from PubChem BioAssay AID1159580 (chemical genetic matrix, 2015).
# Where “and” joins values, the source holds several entries; their conditions need not be identical. Equal values may be shown once. Hit rate of the full screen: of about 5,500 compounds, about 2,000 (36%) were called active. Another 18% or so got no clear call; they are omitted. Some of the results follow. Unmarked numbers belong to inactive results. No stated cut-off is given here; in the data, active means normalized growth mostly below about 0.91 (no sharp cut-off); inconclusive means no clear call, values can overlap the other calls; inactive means mostly above about 0.92.
# Test: chemical genetic growth profiling, strain panel (AID 1159580);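 further: tested at 20 µM; growth read once vehicle control cultures reached saturation at 30 °C; 1 = growth at the plate median or of vehicle wells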
# Details: S. cerevisiae deletion strains, growth OD
structure (smiles),measurement,setting,value
Clc1ccc2c(c1)C(N1CCNCC1)=Nc1ccccc1O2,normalized growth,"locus YAL013W, strain DEP1, stronger effect = lower value",0.984 and 1.02
same,normalized growth,"locus YAL021C, strain ccr4, stronger effect = lower value",0.829 (active)
same,normalized growth,"locus YAL026C, strain drs2, stronger effect = lower value",0.466 (active)
same,normalized growth,"locus YAL030W, strain snc1, stronger effect = lower value",0.978
same,normalized growth,"locus YAL040C, strain CLN3, stronger effect = lower value",1.01
same,normalized growth,"locus YBL061C, strain skt5, stronger effect = lower value",0.991
same,normalized growth,"locus YBR009C, strain hhf1, stronger effect = lower value",0.963
same,normalized growth,"locus YBR021W, strain FUR4, stronger effect = lower value",0.989
same,normalized growth,"locus YBR023C, strain chs3, stronger effect = lower value",0.969
same,normalized growth,"locus YBR171W, strain sec66, stronger effect = lower value",0.991
same,normalized growth,"locus YBR229C, strain ROT2, stronger effect = lower value",0.952
same,normalized growth,"locus YBR231C, strain swc5, stronger effect = lower value",0.994
same,normalized growth,"locus YBR279W, strain paf1, stronger effect = lower value",0.968
same,normalized growth,"locus YCL011C, strain gbp2, stronger effect = lower value",0.988
same,normalized growth,"locus YCL016C, strain dcc1, stronger effect = lower value",0.979
same,normalized growth,"locus YCL029C, strain bik1, stronger effect = lower value",0.986
same,normalized growth,"locus YCL069W, strain vba3, stronger effect = lower value",0.969
same,normalized growth,"locus YCR088W, strain abp1, stronger effect = lower value",0.994
same,normalized growth,"locus YDL005C, strain med2, stronger effect = lower value",0.994
same,normalized growth,"locus YDL035C, strain GPR1, stronger effect = lower value",0.972
same,normalized growth,"locus YDL040C, strain nat1, stronger effect = lower value",1.01
same,normalized growth,"locus YDL074C, strain BRE1, stronger effect = lower value",1.03
same,normalized growth,"locus YDL101C, strain DUN1, stronger effect = lower value",0.991
same,normalized growth,"locus YDL134C, strain PPH21, stronger effect = lower value",0.996
same,normalized growth,"locus YDL185W, strain tfp1, stronger effect = lower value",0.986
same,normalized growth,"locus YDL192W, strain arf1, stronger effect = lower value",0.99
same,normalized growth,"locus YDR001C, strain nth1, stronger effect = lower value",0.992
same,normalized growth,"locus YDR069C, strain doa4, stronger effect = lower value",0.901
same,normalized growth,"locus YDR101C, strain arx1, stronger effect = lower value",0.995
same,normalized growth,"locus YDR137W, strain rgp1, stronger effect = lower value",1.32 [resistant] (active)
same,normalized growth,"locus YDR150W, strain NUM1, stronger effect = lower value",0.974
same,normalized growth,"locus YDR159W, strain sac3, stronger effect = lower value",0.984
same,normalized growth,"locus YDR162C, strain NBP2, stronger effect = lower value",0.988
same,normalized growth,"locus YDR195W, strain ref2",1.07
same,normalized growth,"locus YDR297W, strain sur2, stronger effect = lower value",0.992
same,normalized growth,"locus YDR318W, strain mcm21, stronger effect = lower value",0.993
same,normalized growth,"locus YDR334W, strain swr1, stronger effect = lower value",0.957
same,normalized growth,"locus YDR335W, strain msn5, stronger effect = lower value",0.975
same,normalized growth,"locus YDR388W, stronger effect = lower value",0.98
same,normalized growth,"locus YDR392W, strain spt3, stronger effect = lower value",1.06
same,normalized growth,"locus YDR502C, strain sam2, stronger effect = lower value",0.959
same,normalized growth,"locus YEL003W, strain gim4, stronger effect = lower value",0.996
same,normalized growth,"locus YEL037C, strain rad23, stronger effect = lower value",0.968
same,normalized growth,"locus YEL061C, strain CIN8 (second series), stronger effect = lower value",0.992
same,normalized growth,"locus YEL061C, strain CIN8, stronger effect = lower value",0.984
same,normalized growth,"locus YER002W, strain NOP16, stronger effect = lower value",0.998
same,normalized growth,"locus YER015W, strain faa2, stronger effect = lower value",0.983
same,normalized growth,"locus YER016W, strain bim1, stronger effect = lower value",0.993
same,normalized growth,"locus YER110C, stronger effect = lower value",0.978
same,normalized growth,"locus YER111C, strain swi4, stronger effect = lower value",0.984
same,normalized growth,"locus YER155C, strain BEM2 (second series), stronger effect = lower value",0.992
same,normalized growth,"locus YER155C, strain BEM2, stronger effect = lower value",1
same,normalized growth,"locus YER167W, strain BCK2, stronger effect = lower value",0.994
same,normalized growth,"locus YFR010W, strain ubp6, stronger effect = lower value",0.88 (active)
same,normalized growth,"locus YGL078C, strain dbp3, stronger effect = lower value",0.968
same,normalized growth,"locus YGL086W, strain mad1, stronger effect = lower value",0.986
same,normalized growth,"locus YGL167C, strain pmr1, stronger effect = lower value",0.974
same,normalized growth,"locus YGL173C, strain kem1, stronger effect = lower value",0.928
same,normalized growth,"locus YGL227W, strain vid30, stronger effect = lower value",0.985
same,normalized growth,"locus YGL240W, strain doc1, stronger effect = lower value",0.975
same,normalized growth,"locus YGL248W, strain PDE1, stronger effect = lower value",0.987
same,normalized growth,"locus YGL253W, strain hxk2, stronger effect = lower value",0.989
same,normalized growth,"locus YGR078C, strain PAC10, stronger effect = lower value",1
same,normalized growth,"locus YGR135W, strain pre9, stronger effect = lower value",0.98
same,normalized growth,"locus YGR229C, strain SMI1, stronger effect = lower value",0.937
same,normalized growth,"locus YGR252W, strain gcn5, stronger effect = lower value",0.915
same,normalized growth,"locus YHR013C, strain ard1, stronger effect = lower value",0.891
same,normalized growth,"locus YHR027C, strain rpn1, stronger effect = lower value",0.989
same,normalized growth,"locus YHR030C, strain SLT2, stronger effect = lower value",0.994 and 1.02
same,normalized growth,"locus YHR079C, strain IRE1 (second series), stronger effect = lower value",0.986
same,normalized growth,"locus YHR079C, strain IRE1, stronger effect = lower value",1.03
same,normalized growth,"locus YHR094C, strain hxt1, stronger effect = lower value",0.998
same,normalized growth,"locus YHR129C, strain ARP1, stronger effect = lower value",1
same,normalized growth,"locus YHR142W, strain chs7, stronger effect = lower value",0.957
same,normalized growth,"locus YHR200W, strain rpn10, stronger effect = lower value",0.992
same,normalized growth,"locus YIL066C, strain RNR3, stronger effect = lower value",0.978
same,normalized growth,"locus YIL073C, strain SPO22, stronger effect = lower value",1.05
same,normalized growth,"locus YIL125W, strain kgd1, stronger effect = lower value",0.97
same,normalized growth,"locus YIR030C, strain dcg1, stronger effect = lower value",0.986
same,normalized growth,"locus YJL092W, strain hpr5, stronger effect = lower value",0.987
same,normalized growth,"locus YJL095W, strain BCK1 (second series), stronger effect = lower value",0.965
same,normalized growth,"locus YJL095W, strain BCK1, stronger effect = lower value",0.98 and 1.02
same,normalized growth,"locus YJL115W, strain asf1, stronger effect = lower value",0.957
same,normalized growth,"locus YJL129C, strain trk1, stronger effect = lower value",1.06
same,normalized growth,"locus YJL134W, strain LCB3, stronger effect = lower value",0.985
same,normalized growth,"locus YJL154C, strain vps35, stronger effect = lower value",0.97
same,normalized growth,"locus YJL164C, strain tpk1, stronger effect = lower value",0.964
same,normalized growth,"locus YJL166W, strain qcr8, stronger effect = lower value",0.984
same,normalized growth,"locus YJL168C, strain set2, stronger effect = lower value",0.996
same,normalized growth,"locus YJL187C, strain SWE1 (second series), stronger effect = lower value",1
same,normalized growth,"locus YJR043C, strain POL32, stronger effect = lower value",1.02
same,normalized growth,"locus YJR066W, strain TOR1, stronger effect = lower value",0.972
same,normalized growth,"locus YJR075W, strain HOC1, stronger effect = lower value",1
same,normalized growth,"locus YKL009W, strain mrt4, stronger effect = lower value",0.96
